“And” between values parts separate entries of the source, which are not always exact repeats. Equal entries are not always repeated. Results filed as inconclusive are left out. Where a call stands in place of a potency, no number is given. The source holds several records for some structures; these can differ, active in one and inactive in another. The source made the active and inactive calls. The call rests on the fitted dose curve; in most records, active means well fitted curve in the direction sought with a large enough effect in the repeat runs; inconclusive means weak or mixed curves; inactive means no such curve, though single readings can be large; an effect the other way counts as inactive or inconclusive.
Legend:
[1] = A CellTox Green Cytotoxicity Assay to monitor cytotoxicity in HEK293 cells - 8 hour (AID 1224884); further: nearly all actives have a fitted effect of over 35% in size
Outline: (§1)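 Each value comes from one timepoint of a single continuous run in which HEK293 cells with CellTox Green were exposed to compound for up to 40 h at 37 C, dye fluorescence rising with cell death.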

[2] = qHTS RealTime-Glo MT Cell Viability Assay in HEK293 cells - 24 hour (AID 1224886); further: nearly all actives have a fitted effect of over 50% in size; further: potency means the concentration at half of the fitted maximal effect; on activity change, negative = cytotoxicity: top concentration of the series differs between compounds
Outline: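 Viability tracked continuously by luminescence as live cells reduce a prosubstrate for NanoLuc; HEK293 cells preincubated 5 h, compound-treated at 37 C, and read at 0, 8, 16, 24, 32 and 40 h.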

[3] = qHTS RealTime-Glo MT Cell Viability Assay in HEK293 cells - 8 hour (AID 1224887); further: nearly all actives have a fitted effect of over 50% in size; further: potency means the concentration at half of the fitted maximal effect; on activity change, negative = cytotoxicity: top concentration of the series differs between compounds
Outline: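 qHTS format; HEK293 cells with NanoLuc/prosubstrate reagent, 37 C/5% CO2 for 5 h pre-dosing; compounds 23 nL in DMSO; luminescence at each time point reflects viable cells.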

[4] = A CellTox Green Cytotoxicity Assay to monitor cytotoxicity in HEK293 cells - 16 hour (AID 1224888); further: nearly all actives have a fitted effect of over 35% in size
Outline: as §1

[5] = A CellTox Green Cytotoxicity Assay to monitor cytotoxicity in HepG2 cells - 8 hour (AID 1224890); further: nearly all actives have a fitted effect of over 45% in size; further: potency means the concentration at half of the fitted maximal effect
Outline: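 Continuous culture of HepG2 cells with a membrane-impermeant DNA dye; rising fluorescence marks dead cells. Compound exposure lasted up to 40 h at 37 C, with reads every 8 h from 0 h.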

[6] = qHTS assay to identify small molecule antagonists of the androgen receptor (AR) signaling pathway using the MDA cell line in the presence of 0.5 nM R1881 - cell viability counter screen (AID 1259242); further: nearly all actives have a fitted effect of over 45% in size
Outline: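 Fluorescence from CellTiter-Fluor, which reports protease activity of live cells, was read 30 min after reagent addition to MDA-kb2 cells that had been incubated 16 hr with compound and 0.5 nM R1881.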

[7] = qHTS RealTime-Glo MT Cell Viability Assay in HepG2 cells - 0 hour (AID 1224889); further: nearly all actives have a fitted effect of over 50% in size; further: potency means the concentration at half of the fitted maximal effect
Outline: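 Viability was tracked continuously by NanoLuc luminescence from prosubstrate reduced by living HepG2 cells, at successive time points over 40 h of compound exposure. Cells with reagent were preincubated 5 h at 37 °C before compound addition.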

[8] = qHTS assay to identify small molecule antagonists of the estrogen receptor alpha (ER-alpha) signaling pathway using the BG1 cell line in the presence of 0.1 nM 17-beta-estradiol - cell viability counter screen (AID 1259241); further: nearly all actives have a fitted effect of over 40% in size
Outline: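 Following 5 days in phenol red-free medium with charcoal-stripped serum, VM7Luc4E2 cells received test compounds alongside 0.1 nM 17beta-estradiol (final) at 37C for 22 hr. Live cells were then quantified via protease-substrate fluorescence.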

[9] = target: Androgen receptor (Homo sapiens) (UniProt P10275); test: qHTS assay to identify small molecule antagonists of the androgen receptor (AR) signaling pathway using the MDA cell line in the presence of 0.5 nM R1881 (AID 1259243); further: nearly all actives have a fitted effect of over 50% in size; further: potency means the concentration at half of the fitted maximal effect
Outline: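 Inhibition of R1881 (0.5 nM final) induced reporter signal was measured in human MDA-kb2 cells; note the MMTV promoter also responds to GR. Exposure lasted 16 hr at 37C.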

Chain of Androgen receptor (Homo sapiens) (P10275 whole entry, looked up): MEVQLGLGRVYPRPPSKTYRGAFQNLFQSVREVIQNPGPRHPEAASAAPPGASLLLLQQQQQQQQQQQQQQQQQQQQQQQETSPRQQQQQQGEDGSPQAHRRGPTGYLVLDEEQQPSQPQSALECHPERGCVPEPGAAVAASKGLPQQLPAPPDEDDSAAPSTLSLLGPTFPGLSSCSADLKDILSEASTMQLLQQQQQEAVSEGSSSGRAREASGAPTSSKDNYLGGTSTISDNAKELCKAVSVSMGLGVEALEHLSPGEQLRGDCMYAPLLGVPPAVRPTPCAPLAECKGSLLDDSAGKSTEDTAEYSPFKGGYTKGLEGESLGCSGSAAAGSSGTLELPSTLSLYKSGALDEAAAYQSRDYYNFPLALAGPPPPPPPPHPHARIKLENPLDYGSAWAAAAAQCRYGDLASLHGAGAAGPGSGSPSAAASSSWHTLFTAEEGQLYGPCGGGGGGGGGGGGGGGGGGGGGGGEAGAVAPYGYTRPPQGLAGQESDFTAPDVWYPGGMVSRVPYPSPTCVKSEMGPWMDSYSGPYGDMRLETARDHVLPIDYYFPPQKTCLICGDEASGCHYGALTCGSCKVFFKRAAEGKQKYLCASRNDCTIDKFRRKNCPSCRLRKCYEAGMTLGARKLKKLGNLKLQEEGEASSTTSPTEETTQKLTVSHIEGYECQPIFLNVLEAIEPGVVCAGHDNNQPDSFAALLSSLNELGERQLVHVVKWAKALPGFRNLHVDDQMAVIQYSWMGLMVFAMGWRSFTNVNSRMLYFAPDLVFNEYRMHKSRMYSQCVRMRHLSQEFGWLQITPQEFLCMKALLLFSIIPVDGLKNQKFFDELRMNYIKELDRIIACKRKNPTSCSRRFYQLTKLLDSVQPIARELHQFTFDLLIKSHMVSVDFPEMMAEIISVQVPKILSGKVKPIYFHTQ

## Cc1ccc2oc(=O)ccc2c1
[1]
  outcome: inactive
[2]
  Potency: inactive
[3]
  Potency: inactive
[4]
  outcome: inactive
[5]
  Potency: inactive
[6]
  outcome: inactive

## CC1CCC2CC1C2(C)C (configuration not stated)
[1]
  outcome: inactive
[2]
  Potency: inactive
[3]
  Potency: inactive
[4]
  outcome: inactive
[5]
  Potency: inactive
[6]
  outcome: inactive

## CC(C)(C)[C@@H](O)[C@@H](Cc1ccc(Cl)cc1)n1cncn1
[1]
  outcome: inactive
[3]
  Potency: inactive
[4]
  outcome: inactive
[7]
  Potency: inactive
[5]
  Potency: inactive
[8]
  Potency: inactive
[6]
  outcome: inactive

## c1ccc2c(c1)ccc1ccccc12
[1]
  outcome: inactive
[2]
  Potency: inactive
[3]
  Potency: inactive
[4]
  outcome: inactive
[7]
  Potency: inactive
[5]
  Potency: inactive
[8]
  Potency: inactive
[9]
  Potency: 17.2 µM (active)

## CCN(CC)CCCC(C)Nc1ccnc2cc(Cl)ccc12 (configuration not stated)
[1]
  cytotoxicity increase: -10.7% [at 6.97 µM] (inactive) and -2.14% [at 15.8 µM] (inactive)
[2]
  activity change, negative = cytotoxicity: -16.8% [at 6.97 µM] (inactive)
[3]
  activity change, negative = cytotoxicity: -9.86% [at 6.97 µM] (inactive)
[6]
  viability change, negative = cytotoxic: -8.89% [at 8.39 µM] (inactive)

## Cc1occc(=O)c1O
[1]
  outcome: inactive
[2]
  Potency: inactive
[3]
  Potency: inactive
[4]
  outcome: inactive
[7]
  Potency: inactive
[5]
  Potency: inactive
[8]
  Potency: inactive
[6]
  outcome: inactive

## OC[C@H]1O[C@@](CO)(O[C@H]2O[C@H](CO)[C@@H](O)[C@H](O)[C@H]2O)[C@@H](O)[C@@H]1O
[1]
  outcome: inactive
[4]
  outcome: inactive
[5]
  Potency: inactive

## CCCCCCCCCCCCc1ccccc1
[1]
  outcome: inactive
[2]
  Potency: inactive
[3]
  Potency: inactive
[4]
  outcome: inactive
[5]
  Potency: inactive
[8]
  Potency: inactive
[6]
  outcome: inactive

## COCCCOc1ccnc(CS(=O)c2nc3ccccc3[nH]2)c1C (configuration not stated)
[1]
  outcome: inactive
[2]
  Potency: 10.9 µM (active) and inactive
[3]
  Potency: 19.4 µM (active) and inactive
[4]
  outcome: inactive
[7]
  Potency: inactive
[8]
  Potency: inactive
[6]
  outcome: inactive

## O=C(O)c1ccccc1C(c1ccc(O)cc1)c1ccc(O)cc1
[1]
  outcome: inactive
[2]
  Potency: inactive
[3]
  Potency: inactive
[4]
  outcome: inactive
[8]
  Potency: inactive
[9]
  Potency: inactive

## C#C[C@]1(O)CC[C@H]2[C@@H]3CCC4=CC(=O)CC[C@@H]4[C@H]3CC[C@@]21C
[1]
  outcome: inactive
[2]
  Potency: inactive
[3]
  Potency: inactive
[4]
  outcome: inactive
[7]
  Potency: inactive
[5]
  Potency: inactive
[8]
  Potency: inactive
[6]
  outcome: inactive

## c1ccc2scnc2c1
[1]
  outcome: inactive
[2]
  Potency: inactive
[3]
  Potency: inactive
[4]
  outcome: inactive
[7]
  Potency: inactive
[5]
  Potency: inactive
[8]
  Potency: inactive
[6]
  outcome: inactive

## C[C@H]1C[C@H]2[C@@H]3CCC4=CC(=O)C=C[C@]4(C)[C@@]3(F)[C@@H](O)C[C@]2(C)[C@@]1(O)C(=O)CO
[1]
  outcome: inactive
[2]
  Potency: inactive
[3]
  Potency: inactive
[4]
  outcome: inactive
[7]
  Potency: 7.76 µM (active)
[5]
  Potency: inactive
[6]
  outcome: inactive

## CCOC(=O)NNc1nncc2ccccc12
[1]
  outcome: inactive
[2]
  Potency: inactive
[3]
  Potency: inactive
[4]
  outcome: inactive
[7]
  Potency: inactive
[5]
  Potency: inactive
[8]
  Potency: inactive

## CN(C)CCC(c1ccccc1)c1ccccn1 (configuration not stated)
[1]
  outcome: inactive
[2]
  Potency: inactive
[3]
  Potency: inactive
[4]
  outcome: inactive
[7]
  Potency: inactive
[6]
  outcome: inactive

## O=C=NCCCCCCN=C=O
[1]
  outcome: inactive
[2]
  Potency: inactive
[3]
  Potency: inactive
[4]
  outcome: inactive
[7]
  Potency: inactive
[5]
  Potency: inactive
[8]
  Potency: inactive
[6]
  outcome: inactive

## C=CCOC(=O)c1ccccc1C(=O)OCC=C
[1]
  outcome: inactive
[2]
  Potency: inactive
[3]
  Potency: inactive
[4]
  outcome: inactive
[7]
  Potency: inactive
[8]
  Potency: inactive
[6]
  outcome: inactive

## CCc1cccc(C)c1N
[1]
  outcome: inactive
[2]
  Potency: inactive
[3]
  Potency: inactive
[4]
  outcome: inactive
[7]
  Potency: inactive
[9]
  Potency: inactive

## CCN(CC)c1ccc(C(=O)c2ccccc2C(=O)O)c(O)c1
[1]
  outcome: inactive
[2]
  Potency: inactive
[3]
  Potency: inactive
[4]
  outcome: inactive
[7]
  Potency: inactive
[6]
  outcome: inactive

## COc1cc(Cc2cnc(N)nc2N)cc(OC)c1OC
[1]
  outcome: inactive
[2]
  Potency: inactive
[3]
  Potency: inactive
[4]
  outcome: inactive
[8]
  Potency: inactive
[6]
  outcome: inactive

## c1c[nH]cn1
[1]
  outcome: inactive
[2]
  Potency: inactive
[3]
  Potency: inactive
[4]
  outcome: inactive
[5]
  Potency: inactive
[8]
  Potency: inactive
[6]
  outcome: inactive

## CN(C)CCOCCN(C)C
[1]
  outcome: inactive
[2]
  Potency: inactive
[3]
  Potency: inactive
[4]
  outcome: inactive
[7]
  Potency: inactive
[5]
  Potency: inactive and 49 µM (active)
[6]
  outcome: inactive

## CCCCC(CC)COC(=O)C(C#N)=C(c1ccccc1)c1ccccc1 (configuration not stated)
[1]
  outcome: inactive
[2]
  Potency: inactive
[3]
  Potency: inactive
[4]
  outcome: inactive
[7]
  Potency: inactive
[5]
  Potency: inactive
[8]
  Potency: inactive

## COc1ccc(Cl)cc1C(=O)NCCc1ccc(S(=O)(=O)NC(=O)NC2CCCCC2)cc1
[1]
  outcome: inactive
[2]
  Potency: inactive
[3]
  Potency: inactive
[4]
  outcome: inactive
[8]
  Potency: inactive
[6]
  outcome: inactive

## Cc1cnc(C(=O)NCCc2ccc(S(=O)(=O)NC(=O)NC3CCCCC3)cc2)cn1
[1]
  outcome: inactive
[2]
  Potency: inactive
[3]
  Potency: inactive
[4]
  outcome: inactive
[7]
  Potency: inactive
[6]
  outcome: inactive

## CCCCCOC(C)=O
[1]
  outcome: inactive
[2]
  Potency: inactive
[3]
  Potency: inactive
[4]
  outcome: inactive
[7]
  Potency: inactive
[5]
  Potency: inactive
[8]
  Potency: inactive
[6]
  outcome: inactive

## O=C(O)c1cc(O)c(O)c(O)c1
[1]
  outcome: inactive
[2]
  Potency: inactive
[3]
  Potency: inactive
[4]
  outcome: inactive
[7]
  Potency: inactive
[8]
  Potency: inactive

## O=C(O)[C@H](O)[C@@H](O)[C@H](O)[C@H](O)CO
[2]
  Potency: inactive
[3]
  Potency: inactive
[7]
  Potency: inactive
[5]
  Potency: inactive
[8]
  Potency: inactive
[6]
  outcome: inactive

## Cc1cccnc1
[1]
  outcome: inactive
[2]
  Potency: inactive
[3]
  Potency: inactive
[4]
  outcome: inactive
[7]
  Potency: inactive
[5]
  Potency: inactive
[8]
  Potency: inactive

## O=S1(=O)CC=CC1
[1]
  outcome: inactive
[2]
  Potency: inactive
[3]
  Potency: inactive
[4]
  outcome: inactive
[5]
  Potency: inactive
[6]
  outcome: inactive

## CN(C)CCCN
[1]
  outcome: inactive
[2]
  Potency: inactive
[3]
  Potency: inactive
[4]
  outcome: inactive
[7]
  Potency: inactive
[8]
  Potency: inactive
[6]
  outcome: inactive

## CC(c1cc2ccccc2s1)N(O)C(N)=O (configuration not stated)
[1]
  outcome: inactive
[2]
  Potency: inactive
[3]
  Potency: inactive
[4]
  outcome: inactive
[5]
  Potency: inactive
[8]
  Potency: inactive
[6]
  outcome: inactive
[9]
  Potency: inactive

— PubChem BioAssay (Tox21)
